Here are results for 38 molecules from PubChem BioAssay (NCI).

SMILES strings stand for the structures. About 83,000 compounds went through this panel and 20% of them were active in at least one assay; those are over-represented in the sample as a whole.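 Negative percent growth values reflect cell death: -40 means 40% of the cells present at the start died, and -100 means all died.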 Active and inactive are the calls of the source. The calls were made as follows: active = growth percent below 10; inactive = the rest.

One test relates to TK-10 renal. The test can be described thus: NCI-60 one-dose screen, 48 h (100 = growth as untreated, 0 = no growth, -100 = all killed). Conditions: 10 µM unless noted.
Turning to `Nc1cc2nc3ccccc3sc-2cc1=O`, the growth is 137% (inactive).

For `C#Cc1nc(Nc2cc(C)[nH]n2)c2ccccc2n1`, the growth is -21.3% (active).

For the molecule `CCOC(=O)c1nc(Nc2cc(C)[nH]n2)c2ccccc2n1`, the growth is 77.3% (inactive).

Regarding `O=C(/C=C/c1ccc(Cl)cc1)/C=C/c1cc2ccccc2[nH]c1=O`, the growth was 119% (inactive).

Turning to `CCOC(=O)c1ccc2c(c1)nc(/C=C/c1ccc(Cl)cc1)n2-c1cc(C(C)(C)C)[nH]n1`, the growth is 60% (inactive).

For `CC(=O)OCC(=O)C1CCC=CC1OC(C)=O` (stereo unspecified), the growth was 110% (inactive).

`COc1cc(C2CC(=O)c3c(C)nn(-c4nc5ccccc5[nH]4)c3C2)cc(OC)c1OC` (stereo unspecified): the growth was 45.3% (inactive).

`CC1(C)OCC2OC3(C(=O)O)OC(C)(C)OC3C2O1` (stereo unspecified): the growth is 102% (inactive).

Turning to `COc1ccc(C(=O)c2sc3nc(-c4ccccc4OC)ccc3c2N)cc1OC`, the growth was 79.7% (inactive).

With `COc1ccc(C(=O)c2sc3nc4c(cc3c2N)CCCC4)cc1OC`, the growth is 83% (inactive).

As to `Cc1ccc2c(NCCCN(C)C)c3c(C)nn(C)c3nc2c1`, the growth is 28.4% (inactive).

In the case of `Cc1ccc(NC(=O)c2sc3nc4c(cc3c2N)C(=O)CCC4)cc1C`, the growth is 59.9% (inactive).

On to `COc1c(C2CC(=O)Nc3c2cnn3Cc2ccco2)cc2c(c1OC)OCO2` (stereo unspecified), for which the growth is 73.9% (inactive).

As for `Cc1ccn2c(-c3csc(Nc4cccc(O)c4)n3)c(C)nc2c1`, the growth is 57.2% (inactive).

In the case of `NC(CC(=O)O)C(=O)OCc1ccccc1` (stereo unspecified), the growth is 122% (inactive).

In the case of `O=C1Nc2ccc(Br)cc2C12CC(c1ccccc1)=NN2` (stereo unspecified), the growth was 77.8% (inactive).

In the case of `Cc1cc(Nc2nc(N3CCNCC3)nc3ccccc23)n[nH]1`, the growth was 60.5% (inactive).

As for `CCc1ccccc1NC(=O)c1sc2nc3c(cc2c1N)C(=O)CCC3`, the growth was 54.7% (inactive).

`CCOC(=O)N1CCN(c2nc(Nc3cc(C)[nH]n3)c3ccccc3n2)CC1`: the growth was 40.9% (inactive).

For `CN1CCCCC1CCN1c2ccccc2Sc2ccc(Cl)cc21` (stereo unspecified), the growth was 69.3% (inactive).

In the case of `COc1c(Cl)cc(Cl)cc1Cl`, the growth is 109% (inactive).

For `Cc1cc(Nc2nc(N3CCOCC3)nc3ccccc23)n[nH]1`, the growth is 47.2% (inactive).

Take `COc1ccc(C2CC(=O)Nc3c2c(C)nn3-c2nc3ccccc3[nH]2)cc1` (stereo unspecified): the growth is 116% (inactive).

In the case of `COc1cc(-c2cc(-c3nc4ccc(Cl)cc4[nH]3)[nH]n2)cc(OC)c1OC`, the growth is 67.1% (inactive).

Consider `Cc1noc(C)c1-c1cc(O)cc(C(O)c2ccccc2)c1` (stereo unspecified), for which the growth was 12.6% (inactive).

Take `COc1ccc(-c2nc(Nc3cc(C)[nH]n3)c3ccccc3n2)cc1`: the growth was 53.3% (inactive).

With `Cc1cc(Nc2nc(-c3cccnc3)nc3ccccc23)n[nH]1`, the growth is 59.8% (inactive).

As to `CC#Cc1nc2ccccc2c(=O)[nH]1`, the growth is 48% (inactive).

As for `O=C(Nc1ccc(F)cc1)Nc1ccc(CCO)cc1`, the growth was 112% (inactive).

For `CCCCNC(=O)NS(=O)(=O)c1ccc(N2N=C(c3cc(C)ccc3C)CC2c2cc(OC)c(OC)c(OC)c2)cc1` (stereo unspecified), the growth was 74.5% (inactive).

For `COc1cc(C2C(C(=O)c3cccs3)=C(O)C(=O)N2CCN2CCOCC2)cc(OC)c1OC` (stereo unspecified), the growth is 99.2% (inactive).

Take `NCc1cn2cc(Cl)sc2n1`: the growth was 92.1% (inactive).

With `CCCCCCCCCCCCN1CCCC(C)C1` (stereo unspecified), the growth is 87.9% (inactive).

Take `O=c1c2cccc3c(Nc4ccccn4)ccc(c32)c2nc3ccccc3n12`: the growth was 65.8% (inactive).

In the case of `Cc1ccc(S(=O)(=O)N(CCc2ccc(Cl)cc2)S(=O)(=O)c2ccc(C)cc2)cc1`, the growth was 83.9% (inactive).

Consider `O=C(N/N=C/c1ccc(O)cc1O)c1cccnc1`, for which the growth is 39.4% (inactive).

On to `CNC(=S)N/N=C/CSC/C=N/NC(=S)NC`, for which the growth is 103% (inactive).

On to `COc1ccc(-c2c(C)noc2-c2ccc(O)cc2O)cc1`, for which the growth was 99.8% (inactive).

The next test has as its system ACHN renal. The test is described as above. Conditions: 10 µM unless noted.
As to `Nc1cc2nc3ccccc3sc-2cc1=O`, the growth is 65.5% (inactive).

For the molecule `C#Cc1nc(Nc2cc(C)[nH]n2)c2ccccc2n1`, the growth was -42.4% (active).

As for `CCOC(=O)c1nc(Nc2cc(C)[nH]n2)c2ccccc2n1`, the growth was 73.4% (inactive).

As for `O=C(/C=C/c1ccc(Cl)cc1)/C=C/c1cc2ccccc2[nH]c1=O`, the growth is 74% (inactive).

As for `CCOC(=O)c1ccc2c(c1)nc(/C=C/c1ccc(Cl)cc1)n2-c1cc(C(C)(C)C)[nH]n1`, the growth is 23.8% (inactive).

As to `CC(=O)OCC(=O)C1CCC=CC1OC(C)=O` (stereo unspecified), the growth is 100% (inactive).

As to `COc1cc(C2CC(=O)c3c(C)nn(-c4nc5ccccc5[nH]4)c3C2)cc(OC)c1OC` (stereo unspecified), the growth is 59.1% (inactive).

As for `CC1(C)OCC2OC3(C(=O)O)OC(C)(C)OC3C2O1` (stereo unspecified), the growth is 103% (inactive).

For the molecule `COc1ccc(C(=O)c2sc3nc(-c4ccccc4OC)ccc3c2N)cc1OC`, the growth is 66.9% (inactive).

As for `COc1ccc(C(=O)c2sc3nc4c(cc3c2N)CCCC4)cc1OC`, the growth was 63% (inactive).

Regarding `Cc1ccc2c(NCCCN(C)C)c3c(C)nn(C)c3nc2c1`, the growth is 27.2% (inactive).

In the case of `Cc1ccc(NC(=O)c2sc3nc4c(cc3c2N)C(=O)CCC4)cc1C`, the growth was 52.2% (inactive).

Take `COc1c(C2CC(=O)Nc3c2cnn3Cc2ccco2)cc2c(c1OC)OCO2` (stereo unspecified): the growth is 40.2% (inactive).

On to `Cc1ccn2c(-c3csc(Nc4cccc(O)c4)n3)c(C)nc2c1`, for which the growth is 26% (inactive).

On to `NC(CC(=O)O)C(=O)OCc1ccccc1` (stereo unspecified), for which the growth was 97.1% (inactive).

For `O=C1Nc2ccc(Br)cc2C12CC(c1ccccc1)=NN2` (stereo unspecified), the growth is 49.1% (inactive).

For the molecule `Cc1cc(Nc2nc(N3CCNCC3)nc3ccccc23)n[nH]1`, the growth is 41.5% (inactive).

Take `CCc1ccccc1NC(=O)c1sc2nc3c(cc2c1N)C(=O)CCC3`: the growth is 58.4% (inactive).

As to `CCOC(=O)N1CCN(c2nc(Nc3cc(C)[nH]n3)c3ccccc3n2)CC1`, the growth is 50.7% (inactive).

`CN1CCCCC1CCN1c2ccccc2Sc2ccc(Cl)cc21` (stereo unspecified): the growth is 58.2% (inactive).

Take `COc1c(Cl)cc(Cl)cc1Cl`: the growth was 112% (inactive).

As for `Cc1cc(Nc2nc(N3CCOCC3)nc3ccccc23)n[nH]1`, the growth was 32.8% (inactive).

In the case of `COc1ccc(C2CC(=O)Nc3c2c(C)nn3-c2nc3ccccc3[nH]2)cc1` (stereo unspecified), the growth was 99.1% (inactive).

With `COc1cc(-c2cc(-c3nc4ccc(Cl)cc4[nH]3)[nH]n2)cc(OC)c1OC`, the growth was 51.9% (inactive).

On to `Cc1noc(C)c1-c1cc(O)cc(C(O)c2ccccc2)c1` (stereo unspecified), for which the growth is 60.6% (inactive).

In the case of `COc1ccc(-c2nc(Nc3cc(C)[nH]n3)c3ccccc3n2)cc1`, the growth is 42.8% (inactive).

On to `Cc1cc(Nc2nc(-c3cccnc3)nc3ccccc23)n[nH]1`, for which the growth is 38% (inactive).

Turning to `CC#Cc1nc2ccccc2c(=O)[nH]1`, the growth is 28.8% (inactive).

For the molecule `O=C(Nc1ccc(F)cc1)Nc1ccc(CCO)cc1`, the growth was 110% (inactive).

With `CCCCNC(=O)NS(=O)(=O)c1ccc(N2N=C(c3cc(C)ccc3C)CC2c2cc(OC)c(OC)c(OC)c2)cc1` (stereo unspecified), the growth was 63.6% (inactive).

Take `COc1cc(C2C(C(=O)c3cccs3)=C(O)C(=O)N2CCN2CCOCC2)cc(OC)c1OC` (stereo unspecified): the growth was 102% (inactive).

Turning to `NCc1cn2cc(Cl)sc2n1`, the growth was 102% (inactive).

Regarding `CCCCCCCCCCCCN1CCCC(C)C1` (stereo unspecified), the growth was 85.4% (inactive).

As to `O=c1c2cccc3c(Nc4ccccn4)ccc(c32)c2nc3ccccc3n12`, the growth is 76.1% (inactive).

As for `Cc1ccc(S(=O)(=O)N(CCc2ccc(Cl)cc2)S(=O)(=O)c2ccc(C)cc2)cc1`, the growth is 95.2% (inactive).

As for `O=C(N/N=C/c1ccc(O)cc1O)c1cccnc1`, the growth was 30.1% (inactive).

Turning to `CNC(=S)N/N=C/CSC/C=N/NC(=S)NC`, the growth is 99.6% (inactive).

Turning to `COc1ccc(-c2c(C)noc2-c2ccc(O)cc2O)cc1`, the growth was 90.3% (inactive).
